# Data from PubChem BioAssay AID686978 (National Center for Advancing Translational Sciences (NCATS), 2013).
# About 64,000 (15%) of roughly 420,000 compounds were called active. Not shown: some 27% with an inconclusive outcome. The call rests on the fitted dose curve; in most records, active means well fitted inhibition curve with a large enough effect; inconclusive means small, poorly fitted or top-dose-only effect; inactive means flat fitted curve, though single readings scatter. Not all results are given here.
# Assay: qHTS for Inhibitors of human tyrosyl-DNA phosphodiesterase 1 (TDP1): qHTS in cells in absence of CPT; further: nearly all actives have a fitted effect of over 55% in size
# Settings: DT40 Tdp1-/- hTDP1 cells, no CPT, ATP luminescence, 48 h; activity change, negative = growth inhibition: at 46.2 µM (top of the series)
# Summary of the method: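 Growth of hTDP1-complemented DT40 Tdp1-knockout cells is measured by ATP luminescence after at least 48 hr compound exposure at 37 °C, with DMSO substituting for the 20 nM CPT used in the parallel screen.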
# On the % scale 0 is the no-effect control and ±100 the full control effect; potency means the concentration at half of the fitted maximal effect.
Compound,"activity change, negative = growth inhibition",Potency
O=[N+]([O-])c1ccc(NS(=O)(=O)c2ccccc2)c(Cl)c1,,20.6 µM (active)
CCOC(=O)CNC(=O)CSc1nnc(-c2cccc(OC)c2)n1CC,-6.98% (inactive),
COC(=O)c1ccc(/C=N\n2c(C)nnc2C)cc1,-0.419% (inactive),
CC(=O)c1ccc(NC(=O)CCc2nnc3ccc(NCc4ccco4)nn23)cc1,-26.2% (inactive),
CC(Sc1nnc(CNC(=O)c2ccccc2F)n1C)C(=O)Nc1nccs1 (configuration not stated),-15% (inactive),
CCc1ccc(NC(=O)CN2C(=O)CCSc3ccc(S(=O)(=O)N4CCCC4)cc32)cc1,-15.4% (inactive),
COc1ccc(Cl)cc1NC(=O)CN(C)C(=O)CNC(=O)C12CC3CC(CC(C3)C1)C2,-50.7% (inactive),
Cc1cc(NC(=O)CSC2=NS(=O)(=O)c3cc(Cl)ccc3N2)no1,11.7% (inactive),
Cc1ccc(C(C(=O)NCC2CCCO2)N(C(=O)c2snc(C(N)=O)c2N)c2ccc(C(C)C)cc2)o1 (configuration not stated),,18.4 µM (active)
Cc1ccc(S(=O)(=O)N(C)C)cc1NC(=O)c1n[nH]c(=O)c2ccccc12,,23.1 µM (active)
COc1ccc(C(=O)Nc2cccnc2)cc1C(=O)Nc1cccnc1,-5.19% (inactive),
C[C@H](CO)N1C[C@H](C)[C@@H](CN(C)Cc2ccc3c(c2)OCO3)OCc2cnnn2CCCC1=O,-4.82% (inactive),
Cc1ccc(OCC(=O)Nc2ccc(Cl)c(-c3nc4ccccc4[nH]3)c2)cc1C,-98.6% (inactive),
CCN(CC)CCNC(=O)c1ccc(NC(=O)c2cc(-c3ccncc3)nc3ccccc23)cc1,,23.1 µM (active)
CCOC(=O)CSc1nnc(NC(=O)c2cccc(S(=O)(=O)N3CCCCC3)c2)s1,-1.98% (inactive),
CN1CCC2(CC1)CCN(S(=O)(=O)c1ccccc1)CC2,1.52% (inactive),
COc1ccc(-c2n[nH]c3c2CN(C(=O)c2ccc(F)cc2)CC3)cc1,-17.6% (inactive),
COc1cc(OC)cc(C(=O)NCCc2csc3nc(-c4ccccc4F)nn23)c1,-21.9% (inactive),
CCN1CCN(C(=O)N(Cc2ccc(Cl)cc2)S(=O)(=O)c2ccc(C)cc2)CC1,-1.21% (inactive),
Cc1cc(NC(=O)CCC(=O)N(CC(=O)NCC2CCCO2)c2ccccc2C)no1 (configuration not stated),1.54% (inactive),
O=[N+]([O-])c1ccc2c(c1)C(O)n1nc(-c3ccccc3)nc1S2 (configuration not stated),-9.02% (inactive),
COC(=O)c1ccc(S(=O)(=O)c2ccc(C(=O)OC)s2)s1,0.0322% (inactive),
COc1ccccc1CNc1nccn(-c2ccc(F)cc2)c1=O,-25.6% (inactive),

Compound,"activity change, negative = growth inhibition",Potency
CC(C)c1ccc(NC(=O)COC(=O)c2ccc(CN3CCCC3=O)cc2)cc1,13.6% (inactive),
CCOC(=O)C1CCN(C(=O)CN2C(=O)c3cccnc3Oc3ccc(C)cc32)CC1,,inactive
O=C(O)CCCC(=O)N1N=C(c2ccco2)CC1c1ccco1 (configuration not stated),-3.36% (inactive),
Nc1ccc(SCCN2C(=O)c3ccccc3C2=O)cc1,-11% (inactive),
O=C(CN1CCSCC1)N/N=C/c1ccc(F)cc1,-12.8% (inactive),
COc1ccc(-c2nc3sc(CCNC(=O)C(C)(C)C)c(C)n3n2)cc1,,23.1 µM (active)
CC(C)Nc1nnc(SCC(=O)c2c[nH]c3ccccc23)s1,-28.5% (inactive),
COc1ccc(NC(=O)c2cc(-c3ccc(C)cc3)on2)cc1,3.31% (inactive),
CCCCCC1CC(COc2ccccc2)OC1=O (configuration not stated),0.957% (inactive),
O=C(Nc1ccc(Cl)cc1)C1Cc2c(-c3ccc4c(c3)OCO4)ccnc2O1 (configuration not stated),,20.6 µM (active)
COc1cc(-n2c(C)nc3cc(C(=O)NCc4ccco4)ccc32)cc(OC)c1OC,-11.4% (inactive),
O=C(NNc1nc(N2CCCC2)nc(N2CCCC2)n1)c1ccccc1,3.31% (inactive),
Cc1oc2ccc(O)c(CN3CCCCC3)c2c1C(=O)Nc1cccc(C(F)(F)F)c1,,23.1 µM (active)
COC(=O)c1sc(NC(=O)COC(=O)C2CCC2)c(C(=O)OC)c1C,-5.44% (inactive),
CC(Nc1nc(N2CCCC2)nc2ccccc12)c1ccccc1 (configuration not stated),,20.6 µM (active)
CN(C)Cc1ccccc1C1(O)c2ccccc2CSc2ccccc21 (configuration not stated),,23.1 µM (active)
COc1ccc(C2CC(=O)NC(=O)C2)cc1,-0.287% (inactive),
CC(C)C[C@H]1CNC(=O)C(=O)N1C[C@@H]1CCCN1C[C@H](Cc1ccccc1)N1C[C@H](CC(C)C)N(CC2CCCCCC2)C(=O)C1=O,-20.9% (inactive),
C[C@H]1CN([C@@H](C)CO)S(=O)(=O)c2ccc(-c3cccc(F)c3)cc2O[C@@H]1CN(C)C,-15.1% (inactive),
COc1ccc(NC(=O)Cn2c(=O)n(Cc3ccc(C(=O)NCc4ccccc4Cl)cc3)c(=O)c3ccccc32)cc1,-26.8% (inactive),
Cc1ccc(S(=O)(=O)n2cnc3ccccc32)c(C)c1,-22.7% (inactive),
Cc1ccc(N2CCN(S(=O)(=O)c3ccc(F)cc3)CC2)c(C)c1,,18.4 µM (active)
CC(C)NS(=O)(=O)c1ccc(CCC(=O)N2CCOCC2)cc1,4.33% (inactive),

Compound,"activity change, negative = growth inhibition",Potency
CC1(c2ccc(Cl)cc2)NC(=O)N(CC(=O)c2ccc3c(c2)OCO3)C1=O (configuration not stated),-5.62% (inactive),
CC(=O)N1CCN(CC(=O)Nc2ccc(SC(F)F)cc2)CC1,2.7% (inactive),
COc1ccccc1CNC(=O)COC(=O)CNS(=O)(=O)c1ccc(NC(C)=O)cc1,11.4% (inactive),
CCOc1ccc(CCN2C(=O)C(=O)N([C@@H](Cc3ccc(O)cc3)CN3CCC[C@H]3CN3C(=O)C(=O)NC[C@@H]3CC(C)C)C[C@@H]2Cc2ccccc2)cc1,-19.2% (inactive),
COc1ccc(S(=O)(=O)N2CCOCC2)cc1NC(=O)Cc1coc2cc(C)ccc12,-22.4% (inactive),
O=C(NC(=O)c1ccccc1)NC(=O)c1ccccc1,-20.8% (inactive),
Cc1c(Cl)c([N+](=O)[O-])nn1Cc1ccc(C(=O)N/N=C\c2cc(Cl)ccc2O)o1,,4.61 µM (active)
CC(C)(C)OC(=O)NC(Cc1ccccc1)C(=O)NC(CSC1CCCCO1)C(=O)NN (configuration not stated),0.0689% (inactive),
CCOC(=O)C1CCN(Cc2c(C(=O)N3CCOCC3)nc3c(C)cccn23)CC1,-8.96% (inactive),
CC(NC(=O)COc1ccc(-c2ccccc2)cc1)C1CCCO1 (configuration not stated),,11.6 µM (active)
O=C(Nc1nc2ccc(F)cc2s1)c1nc(SCc2ccccc2F)ncc1Cl,-6.24% (inactive),
Cn1cccc1C1(C(F)(F)F)NCCNC1=O (configuration not stated),2.55% (inactive),
Cc1ccc(S(=O)(=O)NCC(=O)N2CCN(c3ccccn3)CC2)cc1,1.99% (inactive),
Cc1ccc(-n2cnc3ncnc(-c4ccccc4)c32)cc1,-16.9% (inactive),
CC(=O)Oc1cc2c(C(=O)NCCN3CCOCC3)c(C)oc2c2ccccc12,,16.4 µM (active)
COc1cc(-c2noc(-c3ccc(N4CCCC4)c([N+](=O)[O-])c3)n2)cc(OC)c1OC,-8.7% (inactive),
CCCN(CCC)CCCNC(=O)CNC(=O)c1nn(-c2ccc(OC)cc2)c(=O)c2ccccc12,-16.3% (inactive),
O=C(COc1ccc(Cl)cc1)N1CCN(c2cccc(C(F)(F)F)c2)CC1,,20.6 µM (active)
CCc1ccc(OCC(=O)OCC(=O)c2c(N)n(C)c(=O)n(C)c2=O)cc1,5.34% (inactive),
Cc1ccc2cccc(S(=O)(=O)N3CCN(c4ccccc4F)CC3)c2n1,-22.5% (inactive),
CC1CN(Cc2nc3c(c(=O)n(C)c(=O)n3C)n2Cc2cccc(Cl)c2)CC(C)O1 (configuration not stated),-12.8% (inactive),
